Drawing on PubChem BioAssay (NCATS), this text covers Potency and activity change, negative = inhibition for 10 molecules.

A short description of assay [1]: qHTS for Inhibitors of the Functional Ribonucleoprotein Complex (vRNP) of Lassa (LASV) Arenavirus: LASV Primary Screen - GLuc reporter signal (AID 1347082; calls by dose curve; tested in HEK293 reporter line; note: nearly all actives have a fitted effect of over 60% in size; for activity change, negative = inhibition: % is set by controls: 0 for no effect and ±100 for the full control effect). The conditions noted are these: LASV minigenome vRNP, Gaussia luciferase reporter; series mostly up to 57.5 µM. Background: qHTS replaces the single test concentration by a dilution series.
Assay [2] in a line: qHTS for Inhibitors of the Functional Ribonucleoprotein Complex (vRNP) of Lymphocytic Choriomeningitis Arenaviruses (LCMV): Viability assay - alamar blue signal for LCMV Primary Screen (AID 1347085; calls by dose curve; tested in HEK293 reporter line; note: nearly all actives have a fitted effect of over 80% in size). Particulars: alamar blue viability counter-screen, LCMV vRNP screen cells; series mostly up to 57.5 µM.
Assay [3] deals with Nucleoprotein (Lymphocytic choriomeningitis virus (strain Armstrong)) (UniProt P09992). Kind of assay: qHTS for Inhibitors of the Functional Ribonucleoprotein Complex (vRNP) of Lymphocytic Choriomeningitis Arenaviruses (LCMV): LCMV Primary Screen - GLuc reporter signal (AID 1347086). For activity change, negative = inhibition: % is set by controls: 0 for no effect and ±100 for the full control effect. Note: nearly all actives have a fitted effect of over 70% in size. The conditions noted are these: LCMV minigenome vRNP cell assay, Gaussia luciferase reporter; series mostly up to 57.5 µM.
Nucleoprotein (Lymphocytic choriomeningitis virus (strain Armstrong)), sequence (P09992 whole entry, looked up): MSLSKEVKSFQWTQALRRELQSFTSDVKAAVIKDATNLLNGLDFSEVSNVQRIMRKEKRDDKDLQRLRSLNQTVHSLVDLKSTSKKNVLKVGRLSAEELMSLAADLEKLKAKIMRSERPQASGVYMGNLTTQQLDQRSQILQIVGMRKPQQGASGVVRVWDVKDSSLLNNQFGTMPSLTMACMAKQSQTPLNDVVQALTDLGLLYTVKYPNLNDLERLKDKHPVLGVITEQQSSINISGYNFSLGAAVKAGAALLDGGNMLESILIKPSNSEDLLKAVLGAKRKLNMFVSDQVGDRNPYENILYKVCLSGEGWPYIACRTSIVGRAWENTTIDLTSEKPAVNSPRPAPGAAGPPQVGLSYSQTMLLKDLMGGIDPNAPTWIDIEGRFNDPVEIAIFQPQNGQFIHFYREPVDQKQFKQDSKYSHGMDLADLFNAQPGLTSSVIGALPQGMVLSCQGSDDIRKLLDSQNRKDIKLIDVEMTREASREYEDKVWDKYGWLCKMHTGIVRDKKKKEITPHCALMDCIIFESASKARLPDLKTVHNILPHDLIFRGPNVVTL

Assay [4] is described as follows: Cytotoxicity counterscreen for inhibitors of SARS-CoV-2 cell entry (AID 1645845). Note: nearly all actives have a fitted effect of over 50% in size. Particulars: cell viability (SARS-CoV-2 entry assay cells); series mostly up to 57.1 µM. In outline: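 Expi293F/hACE2 cells seeded overnight; cpd pin-transferred in DMSO, 1 h preincubation, + media, 48 h 37 C 5% CO2; ATPLite 1step luminescence; normalized to cells and no cells.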
(In general: The purpose of a counterscreen is to sort out artefacts and off-target activity.)

Assay [5] is described as follows: Primary qHTS to identify inhibitors of SARS-CoV-2 cell entry (AID 1645846). Note: nearly all actives have a fitted effect of over 45% in size. Particulars: SARS-CoV-2 pseudovirus cell entry assay, luminescence; activity change, negative = inhibition: at 57.1 µM (top of the series) unless noted; series mostly up to 57.1 µM. The essentials:
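HEK293 cells stably expressing human ACE2, pre-treated 1 h with compound, then infected with MLV particles pseudotyped with Wuhan-Hu-1 spike (C-terminal 19-aa truncation). Luciferase luminescence after 48 h at 37 °C, normalised to spike PP and bald PP.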

Records with an inconclusive call do not appear. Active and inactive are the calls of the source. Unless noted, calls come from the whole dose curve.
Potency is the fitted concentration of half-maximal effect.

On to `Cn1c(=O)c(Oc2ccc(F)cc2F)cc2cnc(NC3CCOCC3)nc21`, for which the Potency entry in assay [1], in assay [2], in assay [3], in assay [4] and in assay [5] was “inactive” throughout.

`CN(C)CC[C@H](CSc1ccccc1)Nc1ccc(S(=O)(=O)NC(=O)c2ccc(N3CCN(Cc4ccccc4-c4ccc(Cl)cc4)CC3)cc2)cc1[N+](=O)[O-]`: the Potency entry in assay [1], in assay [2], in assay [3] and in assay [4] was “inactive” each time. In addition, the activity change, negative = inhibition in assay [5] came to 1.37%.

Turning to `C=CC(=O)Nc1cccc(Sc2nc(Nc3ccc(N4CCN(C)CC4)cc3)ncc2Cl)c1`, the Potency entry in assay [1], in assay [2] and in assay [3] was “inactive” each time. The figures for the Potency in assay [4] and in assay [5] were 8.91 µM (active) and 3.98 µM (active), respectively.

Regarding `Nc1ncnc2c1nc(Cl)n2[C@@H]1O[C@H](CO)[C@@H](O)[C@@H]1O`, the Potency result in assay [1], in assay [2] and in assay [3] was “inactive” each time.

Regarding `Clc1cc(Cl)cc(CNc2ncncc2-c2ccc3c(c2)OCO3)c1`, the Potency entry in assay [1], in assay [2], in assay [3] and in assay [4] was “inactive” each time.

`Oc1ccc2c(c1)OCC1(O)Cc3cc(O)c(O)cc3C21` (stereo unspecified): the Potency result in assay [1], in assay [2] and in assay [3] was “inactive” each time.

With `COc1cc2c(oc(=O)c3cc(C)cc(OC)c32)c2c(C3OC(C)C(O)C(C)(O)C3O)ccc(O)c12` (stereo unspecified), the Potency result in assay [1], in assay [2] and in assay [3] was “inactive” throughout.

Take `CC(C)n1cnc2c(NCCc3ccc(O)cc3)nc(-c3csc4ccccc34)nc21`: the Potency entry in assay [1], in assay [2], in assay [3] and in assay [4] was “inactive” each time. Further, in assay [5], the activity change, negative = inhibition was -45.8%.

Consider `COc1cc2c(Nc3ccc(Cl)c(Cl)c3F)ncnc2cc1OCC1C[C@@H]2CN(C)C[C@H]2C1`, for which the Potency in assay [1] was 8.63 µM (active); in assay [2] it was 1.93 µM (active); in assay [3], 2.43 µM (active).

Regarding `O=c1[nH]nc(OCCCc2ccc(Cl)cc2)c(NCc2cccnc2)c1Br`, the Potency result in assay [1], in assay [2], in assay [3] and in assay [4] was “inactive” in each case. Also, the activity change, negative = inhibition in assay [5] was -25.1%.
